In PubChem BioAssay:
Calls of active or inactive are those of the source.

What was measured:
[1] = binders of probe aFSTL3 on microarray, primary screen, stem cell growth factor project, biochemical, small-molecule microarray, fluorescence 635/667 (AID 1064); conditions: higher = more signal;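 note: measures binding of the biotinylated anti-FSTL3 antibody to printed compounds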
[2] = binders from COS7 lysate, DM2A8 probe, primary screen, torsin A project, cell lysate, small-molecule microarray, fluorescence 635/667 (AID 1065); conditions: higher = more signal, COS7 lysate expressing mutant human TOR1A
[3] = binders of probe aFGF2 on microarray, primary screen, stem cell growth factor project, biochemical, small-molecule microarray, fluorescence 635/667 (AID 1067); conditions: higher = more signal;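 note: measures binding of biotinylated aFGF2 protein to printed compounds on slides; z-score merges feature fluorescence and signal-to-noise across triplicate slides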
[4] = binders of probe aFGF10 on microarray, primary screen, stem cell growth factor project, biochemical, small-molecule microarray, fluorescence 635/667 (AID 1071); conditions: higher = more signal;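 note: score merges 667 nm spot intensity and signal to noise from triplicate slides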
[5] = biological target: Neurogenic locus notch homolog protein 2 (Homo sapiens) (UniProt Q04721); test: Notch2 binders on small-molecule microarrays, primary screen, biochemical, small-molecule microarray, 635 nm fluorescence, stem cell growth factors (AID 1073); conditions: Notch2 binding, higher = more signal
[6] = biological target: Pro-neuregulin-1, membrane-bound isoform (Homo sapiens) (UniProt Q02297); test: NRG1 binders on small-molecule microarrays, primary screen, psychiatric disease protein project, biochemical, small-molecule microarray, fluorescence 635/667 (AID 1075); conditions: NRG1 binding, 635 nm fluorescence, higher = more signal;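 note: score combines 667 nm spot fluorescence with signal to noise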
[7] = system: Neuregulin-1 EGF-like domain; test: binders of neuregulin-1 EGF-like domain, primary screen, biochemical, small-molecule microarray, 635 nm fluorescence (AID 1081); conditions: small-molecule microarray binding, higher = more signal;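 note: binding of the protein to compounds printed on small-molecule microarray slides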
[8] = FRG1 promoter luciferase signal modulators, primary screen, FRG1 inhibition for FSHD, cell-based, C2C12 myotubes, firefly/Renilla luciferase, luminescence (AID 1084); conditions: higher = more signal, called active from +8 up or from −8 down
[9] = binders of probe aFST on microarray, primary screen, stem cell growth factor project, biochemical, small-molecule microarray, fluorescence 635/667 (AID 1086); conditions: higher = more signal;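 note: score merges 667 nm fluorescence with signal-to-noise of each printed compound spot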
[10] = binders of probe aHhip on microarray, primary screen, stem cell growth factor project, biochemical, small-molecule microarray, fluorescence 635/667 (AID 1087); conditions: higher = more signal;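 note: score merges spot fluorescence at 667nm with spot signal to noise ratio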

Chain of Neurogenic locus notch homolog protein 2 (Homo sapiens) (Q04721 whole entry, looked up, canonical isoform): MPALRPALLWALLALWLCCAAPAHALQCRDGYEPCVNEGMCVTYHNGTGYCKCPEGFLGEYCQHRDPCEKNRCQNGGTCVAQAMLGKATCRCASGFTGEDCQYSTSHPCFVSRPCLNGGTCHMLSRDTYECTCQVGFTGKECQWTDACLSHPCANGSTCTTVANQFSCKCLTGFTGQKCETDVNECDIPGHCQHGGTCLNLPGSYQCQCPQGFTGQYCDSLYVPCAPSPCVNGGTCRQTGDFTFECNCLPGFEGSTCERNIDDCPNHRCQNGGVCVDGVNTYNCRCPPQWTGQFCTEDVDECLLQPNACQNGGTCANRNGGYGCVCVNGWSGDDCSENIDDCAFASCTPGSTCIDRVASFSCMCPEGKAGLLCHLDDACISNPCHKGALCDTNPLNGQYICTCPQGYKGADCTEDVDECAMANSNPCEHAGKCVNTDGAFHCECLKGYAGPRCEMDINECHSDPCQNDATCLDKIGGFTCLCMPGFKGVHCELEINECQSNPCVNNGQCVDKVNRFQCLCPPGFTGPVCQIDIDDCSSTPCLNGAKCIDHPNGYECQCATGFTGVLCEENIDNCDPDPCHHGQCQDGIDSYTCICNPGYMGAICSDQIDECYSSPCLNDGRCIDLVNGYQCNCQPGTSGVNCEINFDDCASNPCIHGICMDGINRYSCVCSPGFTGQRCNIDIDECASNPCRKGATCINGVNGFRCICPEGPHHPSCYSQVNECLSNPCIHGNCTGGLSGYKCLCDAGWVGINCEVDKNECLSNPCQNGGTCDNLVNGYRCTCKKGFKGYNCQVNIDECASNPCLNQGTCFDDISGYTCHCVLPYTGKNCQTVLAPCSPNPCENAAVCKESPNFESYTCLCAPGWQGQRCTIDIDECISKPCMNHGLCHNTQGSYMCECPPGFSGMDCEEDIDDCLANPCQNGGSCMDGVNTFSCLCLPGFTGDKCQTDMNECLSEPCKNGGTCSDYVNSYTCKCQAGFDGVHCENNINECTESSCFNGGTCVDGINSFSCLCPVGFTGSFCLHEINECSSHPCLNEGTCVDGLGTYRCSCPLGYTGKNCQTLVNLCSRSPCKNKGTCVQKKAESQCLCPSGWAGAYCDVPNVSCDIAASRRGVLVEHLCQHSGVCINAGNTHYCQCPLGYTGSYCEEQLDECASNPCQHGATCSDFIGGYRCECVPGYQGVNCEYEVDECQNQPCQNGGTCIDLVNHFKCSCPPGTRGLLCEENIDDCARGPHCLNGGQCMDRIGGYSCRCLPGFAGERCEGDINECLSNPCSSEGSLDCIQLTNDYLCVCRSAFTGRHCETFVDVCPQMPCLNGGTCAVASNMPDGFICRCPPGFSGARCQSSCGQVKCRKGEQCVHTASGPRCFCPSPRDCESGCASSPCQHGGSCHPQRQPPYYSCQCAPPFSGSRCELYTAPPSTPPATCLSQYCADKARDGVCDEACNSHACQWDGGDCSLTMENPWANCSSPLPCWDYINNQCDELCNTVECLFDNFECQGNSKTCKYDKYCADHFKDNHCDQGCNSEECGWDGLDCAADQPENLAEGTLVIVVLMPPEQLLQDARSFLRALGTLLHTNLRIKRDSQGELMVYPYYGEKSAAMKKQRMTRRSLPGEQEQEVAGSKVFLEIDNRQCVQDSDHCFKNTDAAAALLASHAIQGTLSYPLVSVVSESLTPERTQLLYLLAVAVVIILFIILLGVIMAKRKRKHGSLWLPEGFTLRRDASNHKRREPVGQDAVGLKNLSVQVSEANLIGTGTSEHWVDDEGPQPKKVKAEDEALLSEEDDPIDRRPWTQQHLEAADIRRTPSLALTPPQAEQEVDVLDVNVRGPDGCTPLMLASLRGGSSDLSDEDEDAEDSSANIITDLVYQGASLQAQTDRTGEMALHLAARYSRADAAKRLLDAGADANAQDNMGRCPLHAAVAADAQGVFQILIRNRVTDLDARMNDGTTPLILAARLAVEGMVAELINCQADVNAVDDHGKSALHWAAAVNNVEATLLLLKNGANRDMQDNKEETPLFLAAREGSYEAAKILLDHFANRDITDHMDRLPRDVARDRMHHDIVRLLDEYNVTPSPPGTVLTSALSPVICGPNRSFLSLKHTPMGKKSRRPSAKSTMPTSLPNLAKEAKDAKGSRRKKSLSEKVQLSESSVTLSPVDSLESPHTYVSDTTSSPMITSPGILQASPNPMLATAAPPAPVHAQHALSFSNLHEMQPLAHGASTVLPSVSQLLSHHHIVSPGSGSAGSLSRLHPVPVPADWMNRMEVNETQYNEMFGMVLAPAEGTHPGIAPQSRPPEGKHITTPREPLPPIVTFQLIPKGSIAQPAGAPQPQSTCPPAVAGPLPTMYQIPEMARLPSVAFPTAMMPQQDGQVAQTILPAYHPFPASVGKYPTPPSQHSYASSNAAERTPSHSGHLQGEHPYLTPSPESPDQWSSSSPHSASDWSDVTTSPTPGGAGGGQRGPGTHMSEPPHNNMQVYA
Chain of Pro-neuregulin-1, membrane-bound isoform (Homo sapiens) (Q02297 whole entry, looked up, the tested form may be a part, canonical isoform): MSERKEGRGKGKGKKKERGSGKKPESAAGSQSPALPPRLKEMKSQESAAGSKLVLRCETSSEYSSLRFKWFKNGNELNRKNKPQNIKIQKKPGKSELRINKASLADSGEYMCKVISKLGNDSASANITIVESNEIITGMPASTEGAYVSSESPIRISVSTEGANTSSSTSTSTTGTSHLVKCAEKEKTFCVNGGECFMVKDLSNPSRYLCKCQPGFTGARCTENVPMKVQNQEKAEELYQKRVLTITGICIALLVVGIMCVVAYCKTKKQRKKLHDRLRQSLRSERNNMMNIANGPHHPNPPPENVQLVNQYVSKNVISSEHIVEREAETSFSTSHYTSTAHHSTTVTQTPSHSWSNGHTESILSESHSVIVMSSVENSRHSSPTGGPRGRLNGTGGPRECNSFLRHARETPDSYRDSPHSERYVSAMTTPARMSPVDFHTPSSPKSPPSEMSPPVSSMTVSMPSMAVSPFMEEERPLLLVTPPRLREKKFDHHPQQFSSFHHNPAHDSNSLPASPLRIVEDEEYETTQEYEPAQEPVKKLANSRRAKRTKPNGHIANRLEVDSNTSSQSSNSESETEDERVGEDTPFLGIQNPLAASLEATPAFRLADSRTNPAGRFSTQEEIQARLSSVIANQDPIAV

Row | SMILES | composite z-score [1] | composite z-score [2] | composite z-score [3] | composite z-score [4] | composite z-score [5] | composite z-score [6] | composite z-score [7] | z-score [8] | composite z-score [9] | composite z-score [10]
1 | N#Cc1ccc(-c2cccc(=O)o2)cc1 | -0.5 | 0.316 | -0.103 | 0.248 | 0.601 | 0.114 | 0.678 | 0.563 (inactive) | 0.445 | -0.166
2 | COc1ccc(C(O)C2C=CC3C(=O)N(C)C(=O)C3N2N(c2ccccc2)c2ccccc2)cc1 (stereo not given) | 0.967 | 1.17 | 0.0148 | 0.209 | 1.41 | 0.941 | 1.22 | 0.57 (inactive) | 0.982 | 0.0972
3 | OCCCC1=CC(c2ccc(CN3CCCC3)cc2)N(Cc2cccc(OC(F)(F)F)c2)CC1 (stereo not given) | 0.373 | 0.134 | -0.0853 | 0.0263 | -0.546 | 0.0603 | 0.0735 | 0.372 (inactive) | -0.176 | -0.236
4 | CC(C)C(CO)N1C(=O)[C@@H]2C3C(=O)OCCC/C=C\[C@H]3OC23C=CCN(Cc2ccccc2)C(=O)[C@@H]13 (stereo not given in full) | 0.598 | -0.217 | -0.0744 | 0.648 | -0.376 | 1.43 | 1.58 | 0.597 (inactive) | -0.406 | -0.134
5 | O=C1C2C=CC(C(O)c3c(F)cccc3Cl)N(Nc3ccc([N+](=O)[O-])cc3)C2C(=O)N1c1ccccc1 (stereo not given) | 0.0505 | 0.572 | 0.147 | 0.89 | 1.61 | 1.12 | 1.01 | -1.18 (inactive) | 1.37 | -0.0618
6 | COC(=O)[C@@]1(Cc2ccc(F)cc2)[C@H]2c3cc(C(=O)N(C)C)n(CCc4ccc(O)c(O)c4)c3C[C@H]2CN1C(=O)c1ccccc1 | -0.0383 | -0.134 | 0.187 | 0.876 | 1.68 | 0.562 | 1 | 0.115 (inactive) | 0.662 | -0.374
7 | C=C(CCCC)/C(=C/C[C@H](OC(C)=O)c1cccc(OCCO)c1)c1cnc2ccccc2c1 | 0.243 | -0.194 | -0.116 | 0.0835 | 0.16 | -0.0759 | 0.244 | -0.45 (inactive) | -0.381 | -0.0994
8 | C[C@]1(C(=O)O)c2ccccc2C(=O)N(Cc2cc(F)cc(C(F)(F)F)c2)[C@H]1c1ccc(CO)cc1 | -0.25 | -0.205 | -0.0887 | 0.0859 | 0.361 | 0.233 | 0.936 | -0.163 (inactive) | 0.436 | -0.268
